Mot1-301 SUMO – inhibitors of SUMOylation pathway: yeast Mot1-301 growth rescue. growth rescue, % at 18.8 µM. S. cerevisiae Mot1-301 growth rescue, ATP luminescence, 38.5C; percent above DMSO median, 100 means doubled. AID 2716. 320,000 tested, 1% active;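 active = every valid replicate shows activation above 250% relative to neutral control wells; inactive = the rest, any valid replicate at or below 250%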;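 note: OY570 slx delta 5 strain wells were the positive control but not used for scaling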
AI-2 QS mod – Vibrio harveyi AI-2 quorum sensing modulation; Vibrio harveyi JMH597 AI-2 luminescence/OD600 ratio, 9 h; hits give low values; strain lacks LuxN and CqsS sensors; 0 = neutral-control median; activity change, % at 7.5 µM; 300,000 tested, 0.4% active; in the data active = activity change below about -75%, passing the limit was not always enough; inconclusive = no clear call, values can overlap the other calls;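 note: luminescence divided by OD600 gain over 9 h not by final OD600 alone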
ARNT-TACC3 inh – ARNT/TACC3 interaction disruption; AlphaScreen His-ARNT PAS-B/GST-TACC3 binding, luminescence; TACC3 fragment carries E629A point mutation; inhibition, % at 9.99 µM; 390,000 tested, 0.66% active; AID 623870;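 active = mean inhibition of replicates at least 50% and at least half of replicates each reaching 50%; inconclusive = half or more replicates reach 50% but mean below 50%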;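 note: 0% = complete ARNT plus TACC3 wells and 100% = ARNT alone without TACC3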
aDG glyco up – increases alpha dystroglycan glycosylation. activation, % at 10 µM. Pro5-aDG cells, alpha-DG glycosylation AlphaScreen (IIH6); 0% Pro5, 100% B10-LARGE cell signal. 360,000 tested, 0.22% active;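 active = activation of at least 8% versus controls, or a plate z-score of at least 8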;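 note: Pro5 are CHO cells carrying HIG-tagged alpha-DG that lacks glycosylation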
A1 inh – inhibitors of the anti-apoptotic protein A1, read as caspase activation; 330,000 tested, 0.066% active; caspase activation, % (concentration not given with the values); MEF A1-2A-BIM cells, Caspase-Glo 3/7 luminescence, 3 h; percent of clofoctol response, vehicle zero;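 active = over half of replicate activation scores above 10%, or exactly half above 10 with the replicate mean above 10; inconclusive = replicate mean below 10 yet half the replicates above 10; inactive = over half of replicates below 10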
JMH597 growth rt – retest Vibrio harveyi JMH597 growth inhibition; shares compounds with AI-2 QS mod; OD600 absorbance, 9 h; lacks LuxN and CqsS sensors; growth inhibition, % at 7.5 µM; 750 tested, 1% active; AID 2726;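 active = every replicate shows growth inhibition above 50%; inconclusive = at least half, but not all, replicates pass that cutoff; inactive = fewer than half of replicates pass it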
BB721 const-QS lum – retest counter-screen: BB721 constitutive quorum sensing luminescence decrease | shares compounds with AI-2 QS mod | Vibrio harveyi BB721 luminescence, 9 h | inhibition, % at 7.5 µM | 750 tested, 95% active;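 active = inhibition above about 80% in every replicate, not just on average, limit read from the data; inconclusive = at least half of replicates past the limit, but not all; inactive = fewer than half of replicates past the limit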
BB721 growth rt – retest: inhibitors of Vibrio harveyi BB721 growth. OD600 absorbance, 9 h. growth inhibition, % at 7.5 µM. 750 tested, 3% active. shares compounds with AI-2 QS mod;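 active = every replicate shows growth inhibition above 50%; inconclusive = at least half but not all replicates above 50% inhibition; inactive = under half of replicates above 50% inhibition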
AI-2 QS JMH597 – Vibrio harveyi AI-2 signaling luminescence modulation – JMH597 strain, confirmation; shares compounds with AI-2 QS mod; Vibrio harveyi JMH597 AI-2 quorum sensing luminescence, 9 h; luxN and CqsS knockout, AI-2 only; inhibition, % at 7.5 µM; 750 tested, 97% active;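 active = every replicate shows more than 75% inhibition of signal versus neutral control wells; inconclusive = half to three quarters of replicates exceed 75% inhibition; inactive = fewer than half of replicates exceed 75% inhibition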
Numbers without * were called inactive; i = inactive; ? = inconclusive; / = no result shown. The list is not random: actives were taken first. Their share in the collection is about 1.8%.

SMILES	Mot1-301 SUMO	AI-2 QS mod	ARNT-TACC3 inh	aDG glyco up	A1 inh	JMH597 growth rt	BB721 const-QS lum	BB721 growth rt	AI-2 QS JMH597
Oc1oc(-c2ccccc2)nc1C=Nc1ccccc1	0.5	10.6	12.2	-0.1	-1.0	/	/	/	/
Cc1ccccc1NCCC(=O)Nc1ccc(Cl)cc1	-3.4	-83.7*	/	-0.2	0.0	4.2	96.6*	-1.4	97.4*
CCN(CC)S(=O)(=O)c1ccc(NC(=O)Cn2cnc3ccccc3c2=O)cc1	-13.6	-94.2*	-0.1	0.0	1.2	23.1	98.8*	12.7	99.2*
Cc1cc(C)cc(OCC(=O)O/N=C(\N)c2cccnc2)c1	/	-95.7*	/	-0.1	/	0.4	97.6*	-32.4	98.4*
COc1ccc(NC(=O)C2CSC(C)(C)N2C=O)cc1 (stereo unspecified)	-0.6	-88.6*	-6.8	-0.2	0.3	11.9	96.0*	0.6	97.1*
O=C(NCc1ccc(Cl)cc1)C(=O)c1c[nH]c2ccccc12	-7.0	-88.9*	/	-0.1	0.1	-18.0	96.7*	-31.0	97.8*
COC(=O)c1ccc2cc(OC)cc([N+](=O)[O-])c2n1	/	/	-21.4	-0.1	/	/	/	/	/
Cc1cc(CN(C)C(=O)CCc2nnc(Cc3cccc(C(F)(F)F)c3)o2)on1	13.1	-7.5	-0.2	0.8	1.4	/	/	/	/
CCS(=O)(=O)c1ccc2oc(Nc3cccc(OC)c3)nc2c1	/	?	-3.3	-0.2	-0.4	-11.2	81.6*	-30.6	88.2*
O=C(CN1CCOCC1)NN=Cc1ccc([N+](=O)[O-])o1	/	/	/	2.8	/	/	/	/	/
Oc1oc(-c2ccccc2)nc1C=NCc1ccccc1	57.3	?	-7.4	-0.2	-0.7	13.8	92.9*	22.1	95.3*
Cc1nc(NCCCn2ccnc2)c2ccccc2n1	26.2	20.6	-3.2	-0.1	0.2	/	/	/	/
Cc1c(Br)c(C(=O)NNC(=O)c2ccc(C(C)(C)C)cc2)nn1C	10.7	-87.6*	-8.2	-0.2	0.1	11.8	96.4*	22.7	97.5*
Nc1nc(SCC(=O)c2ccc(Oc3ccccc3)cc2)n[nH]1	-21.3	-94.5*	-0.8	-0.1	0.3	14.7	96.9*	-86.5	97.9*
Cc1cccc(-c2noc(CNC(=O)c3ccco3)n2)c1	92.0	-94.1*	/	0.1	-0.4	7.9	98.6*	28.7	98.9*
Cc1ccc(CCC(=O)Nc2ccccc2F)s1	5.5	-88.7*	/	0.2	-6.7	17.5	94.3*	2.5	95.8*
CC1=C(C(=O)N2CCOCC2)CC(CC(=O)NCCCN(C)C)C(=O)N1CCC1=CCCCC1 (stereo unspecified)	/	/	/	0.0	/	/	/	/	/
C[C@H]1CN([C@@H](C)CO)C(=O)c2cc(-c3ccc(F)cc3)cnc2O[C@H]1CN(C)C(=O)Cc1ccccc1	/	/	-2.3	/	/	/	/	/	/
CC(C)CCNC(=O)CN1C(=O)NC(c2ccccc2)(c2ccccc2)C1=O	32.5	-91.8*	10.2	0.1	0.2	7.1	90.2*	7.8	95.3*
Clc1cccc(CSc2nnc(-c3c[nH]c4ccccc34)o2)c1	7.5	-87.8*	-3.0	0.0	-0.5	22.1	93.1*	21.8	95.3*
O=C(NCc1nc(-c2ccc(C(F)(F)F)cc2)no1)c1cccs1	-2.3	-94.2*	-3.6	0.0	0.8	-19.2	96.4*	-12.6	97.4*
CN(C)S(=O)(=O)c1cccc(NC(=O)Cn2cnc3ccccc3c2=O)c1	-6.8	-88.0*	-3.2	-0.4	-1.4	15.0	96.1*	12.7	97.2*
Cc1noc(C)c1NC(=O)Nc1ccc2c(c1)C(=O)N([C@H](C)CO)C[C@H](C)[C@@H](CN(C)C(=O)NC(C)C)O2	/	/	-2.4	-0.1	/	/	/	/	/
Cc1cc(OCC(=O)Nc2ccc(CN3CCOCC3)cc2)c2c(C)cc(=O)oc2c1	-4.3	4.8	-1.8	-0.4	-0.2	/	/	/	/
COc1ccc(C(=O)Nc2cc(C(=O)c3ccccc3)c(C)oc2=O)cc1	-13.8	7.7	0.5	-0.1	-1.2	/	/	/	/
SMILES	Mot1-301 SUMO	AI-2 QS mod	ARNT-TACC3 inh	aDG glyco up	A1 inh	JMH597 growth rt	BB721 const-QS lum	BB721 growth rt	AI-2 QS JMH597
O=C(NCc1nc(-c2ccccc2)no1)c1ccc(Br)o1	19.1	-94.8*	-1.7	-0.1	0.9	-24.2	97.9*	-27.6	98.6*
COc1cc(NC(=O)COC(=O)CNC(=O)c2cc(C)cc(C)c2)c(C)cc1[N+](=O)[O-]	3.6	-0.8	/	0.4	0.2	/	/	/	/
COc1ccc(NC(=O)N(C)C[C@H]2Oc3ccc(NC(=O)CCC(F)(F)F)cc3CC(=O)N([C@@H](C)CO)C[C@@H]2C)cc1	/	/	-2.9	/	/	/	/	/	/
Cc1occc1C(=O)NCCCc1ccccc1	10.4	-78.3*	4.4	-0.1	-1.8	18.8	87.3*	11.4	90.7*
Cc1c(Cl)c([N+](=O)[O-])nn1CC(=O)N1CCCC1	-17.6	18.3	-3.8	-0.2	-0.4	/	/	/	/
Cc1ccc(CSCC(=O)Nc2c(C)n(C)n(-c3ccccc3)c2=O)cc1	48.4	25.5	-1.1	-0.1	-0.5	/	/	/	/
Cc1nn(CC(=O)Nc2ccc(C(=O)N3CCCCC3)cc2)c(=O)c2ccccc12	-1.6	-81.9*	-0.8	0.1	0.4	7.4	92.9*	-10.9	94.2*
CN(C)S(=O)(=O)c1ccc(NC(=O)CN2CCc3ccccc32)cc1	-18.4	-91.9*	32.8	0.0	-0.6	-16.8	95.5*	-7.6	96.8*
Cc1cccc(C)c1NC(=O)CNC(=O)c1cn(-c2ccccc2)nc1-c1ccccc1	30.5	9.4	13.2	0.0	-0.3	/	/	/	/
N=c1c2c(n(Cc3ccc(Br)cc3)c3c1CCC3)CCCC2	-25.4	24.3	-10.8	0.4	-0.1	/	/	/	/
CC(C)OC(=O)c1ccc(NC(=O)CSc2nc3ncccc3[nH]2)cc1	-0.7	-85.1*	-0.9	1.3	-0.8	27.3	96.2*	22.5	97.5*
COCC(=O)Nc1ccc2c(c1)C(=O)N(C)C[C@H](OC)[C@H](C)CN(CCc1ccccc1)[C@@H](C)CO2	/	/	3.4	/	/	/	/	/	/
O=C(CCSc1nnc(-c2ccncc2)o1)Nc1cccc(Cl)c1	16.0	7.0	4.3	-0.1	0.0	/	/	/	/
N/C(=N\OC(=O)COc1ccccc1)c1cccnc1	39.6	-88.0*	-2.1	-0.1	-2.5	25.1	95.4*	18.9	96.7*
O=C1C(Cl)=C(Nc2ccccc2)C(=O)c2ccccc21	50.0	-6.3	2.2	-0.9	-0.5	/	/	/	/
Cc1ccc(CNc2nc3ccccc3n3nnnc23)cc1	-15.5	23.8	/	0.0	-0.6	/	/	/	/
Cc1nn(CC(=O)Nc2cccnc2)c(=O)c2ccccc12	2.6	-95.5*	-3.3	0.1	2.0	-0.7	98.5*	-8.9	99.1*
COC(CNC(=O)c1ccc2c(c1)ncn2-c1cccc(F)c1)OC	i	0.3	-8.4	-0.4	-0.1	/	/	/	/

Screens deposited in PubChem BioAssay by several laboratories.
